Test results as given in PMC4336329 (PLoS ONE, 2015).
The campaign covered roughly 310,000 compounds. About 2,200 (0.71%) showed an effect of 50% or more. The effect is printed as a negative number. The entries come from a sample that favours strong results as a whole.

The molecules below were run against human ether-à-go-go-related gene (hERG) potassium channel (human, UniProt Q12809) (assay: primary screen, population patch clamp on CHO cells stably expressing hERG; higher = less effect of the substance).
Method: Briefly, Chinese hamster ovary (CHO) cells stably expressing the hERG channel were dislodged from tissue culture flasks and dispensed into PPC plates. […] During the recording, background leak currents were estimated by a 100 ms step to -80 mV from an initial holding potential of -70 mV and subtracted from the subsequent current measurement. The campaign was conducted in two phases using slight differences in recording protocol. In the first phase, the initial voltage pulse used a 100 ms step to -30 mV from a holding potential of -70 mV, a 2 s conditioning step to +25 mV, and a 2 s test step to -30 mV. During the second phase of the screen, the potential during the conditioning step was raised to +45 mV. In both phases of the campaign, a secondary voltage pulse was applied using the same parameters as the second phase initial pulse. The initial and secondary pulses were applied in the absence of compound, and upon application of 1 μM and 10 μM test concentrations. Small molecule effects on hERG current density were quantified by […].

human ether-à-go-go-related gene (hERG) potassium channel, sequence (Q12809 whole entry, looked up): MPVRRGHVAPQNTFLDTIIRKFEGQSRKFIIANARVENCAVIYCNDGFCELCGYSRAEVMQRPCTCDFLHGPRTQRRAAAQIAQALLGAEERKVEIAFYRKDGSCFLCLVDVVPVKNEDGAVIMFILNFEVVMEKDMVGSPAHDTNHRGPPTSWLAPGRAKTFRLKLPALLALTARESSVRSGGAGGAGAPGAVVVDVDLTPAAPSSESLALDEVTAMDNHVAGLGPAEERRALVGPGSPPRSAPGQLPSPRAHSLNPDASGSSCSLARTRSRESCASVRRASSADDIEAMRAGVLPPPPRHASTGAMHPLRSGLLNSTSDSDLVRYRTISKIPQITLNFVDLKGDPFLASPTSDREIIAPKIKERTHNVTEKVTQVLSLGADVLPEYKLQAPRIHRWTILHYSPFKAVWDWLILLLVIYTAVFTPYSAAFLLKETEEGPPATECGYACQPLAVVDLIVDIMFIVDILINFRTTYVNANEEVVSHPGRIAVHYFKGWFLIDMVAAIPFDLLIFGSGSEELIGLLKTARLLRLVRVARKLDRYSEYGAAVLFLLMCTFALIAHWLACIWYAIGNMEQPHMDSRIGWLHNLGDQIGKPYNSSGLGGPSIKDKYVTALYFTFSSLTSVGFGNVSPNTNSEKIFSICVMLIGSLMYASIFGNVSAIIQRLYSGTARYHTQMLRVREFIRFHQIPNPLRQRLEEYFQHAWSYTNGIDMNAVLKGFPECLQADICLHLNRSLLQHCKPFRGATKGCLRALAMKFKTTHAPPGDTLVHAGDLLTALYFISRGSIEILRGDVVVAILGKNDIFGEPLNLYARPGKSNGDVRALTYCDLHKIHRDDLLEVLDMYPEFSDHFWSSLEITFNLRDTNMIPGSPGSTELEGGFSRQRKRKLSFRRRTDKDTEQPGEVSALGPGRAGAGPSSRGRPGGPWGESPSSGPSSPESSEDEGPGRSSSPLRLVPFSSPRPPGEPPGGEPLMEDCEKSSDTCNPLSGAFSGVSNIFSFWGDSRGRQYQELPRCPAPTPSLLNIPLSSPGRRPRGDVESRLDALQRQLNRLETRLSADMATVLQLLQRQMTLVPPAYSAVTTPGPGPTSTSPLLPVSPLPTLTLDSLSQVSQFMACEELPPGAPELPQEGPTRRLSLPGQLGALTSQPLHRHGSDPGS

SMILES	hERG current change (%, negative = inhibition) at 1uM
O=C(CSc1nc2[nH]ncc2c(=O)[nH]1)Nc1ccc(F)cc1	13.3%
Cc1ccccc1N1CCN(C2CCCN(C(=O)c3ccc(Cl)s3)C2)CC1 (centres unmarked)	1.61%
CCCc1nc2c(o1)CC(CC(C)SCC)CC2=O (centres unmarked)	-11.3%
CN(C)CCCOC(=O)c1ccc(Cl)cc1Cl.Cl	-7.49%
Cc1ccc(C(=O)N[C@@H](C)CN2C3=NC[C@H](Cc4ccccc4)N3C[C@H]2Cc2ccc(O)cc2)cc1Br	-68.1%
COc1cccc(CNC(=O)CCC2CCCN(c3cc(C)nc(N)n3)C2)c1 (centres unmarked)	-18.3%
Cn1c(=O)c2c(nc(N3CCN(c4ccc([N+](=O)[O-])cc4)CC3)n2C)n(C)c1=O	-81.7%
CC(=O)c1ccc(NC(=S)Nc2cccc(S(=O)(=O)Nc3c(C)n(C)n(-c4ccccc4)c3=O)c2)cc1	11.4%
CCc1nnc(NC(=O)CN2CCN(C(=O)c3ccccc3)CC2)s1	10.9%
COc1ccccc1N1CCN(C(=O)CSc2nnc3c4ccccc4nc(Cc4ccccc4)n23)CC1	-1.26%
CCCCN(CCCC)CCNC(=O)CN1C(=O)CSc2ccc(S(=O)(=O)N3CCOCC3)cc21	-3.76%
CCCCN(C(=O)c1ccc(C)c(S(=O)(=O)N2CCOCC2)c1)c1c(N)n(CC(C)C)c(=O)[nH]c1=O	-57.9%
O=C(CN1CCN(c2ccc([N+](=O)[O-])cc2)CC1)Nc1nccs1	-29.3%
O=C(NCc1ccco1)C1CCCN(S(=O)(=O)c2cc(Cl)ccc2Cl)C1 (centres unmarked)	2.52%
CCOc1ccc(-n2c(-c3ccc(OC)cc3)c[n+]3c2CCCCC3)cc1.[Br-]	-39.1%
CCC(=O)N1CCN(c2nc(C)nc3sc(C)c(C)c23)CC1	-54%
CC(C(=O)NC(=O)NC1CCCCC1)N(C)CC(=O)Nc1ccc(F)c(F)c1F (centres unmarked)	12.1%
COc1ccc(C(=O)C2CCCN(Cc3cccn3-c3ccccn3)C2)c(OC)c1 (centres unmarked)	-82.9%
Cc1ccc(Cn2ccnc2C(=O)Nc2ccccc2)cc1	9.01%
COc1cc(OC)cc(C(=O)Oc2ccc(/C=N/Nc3nc4ccccc4s3)cc2OC)c1	0.482%
O=C1CCCN1CCCNS(=O)(=O)c1ccc(F)c(F)c1	13.5%
CN1CCN(CCC(=O)Nc2cccc(F)c2)CC1	13%

SMILES	hERG current change (%, negative = inhibition) at 1uM
O=C(CSc1nc2c(sc3ccccc32)c(=O)n1CCc1ccccc1)NCc1ccco1	2.54%
COc1cccc(-c2noc(CCC(=O)NC3CCCCC3)n2)c1	0.894%
CCOc1ccc(NC(=O)CN2CCN(CC(=O)Nc3ccc(F)cc3)CC2)cc1	-87.3%
CC(=O)N1CCN(c2ccccc2NC(=O)c2ccc(-c3cccc([N+](=O)[O-])c3)o2)CC1	-81.6%
CC(=O)Oc1cc2c(cc1Cl)C1(CC(c3ccccc3Cl)O2)CC(C)(C)NC(=S)N1 (centres unmarked)	4.5%
O=C1c2ccccc2C(=O)N1Cc1cccnc1	15.6%
CCOC(=O)c1ccc(NC(=O)Nc2cccc(C)n2)cc1	10%
Nc1nc(CN2CCc3ccccc3C2)nc(Nc2ccccc2)n1	-10.8%
Cc1cc(C)n(Cc2ccccc2)c(=O)c1S(=O)(=O)c1ccccc1	3.34%
Cc1cccc(C)c1NC(=S)NCc1ccncc1	16%
Nc1nc(SCC(=O)c2cccs2)n[nH]1	6.15%
CN(C(=O)c1ccc(S(=O)(=O)N2CCCCC2)cc1)C1CCS(=O)(=O)C1 (centres unmarked)	-3.22%
COc1ccc(-n2cc(CNC3CCN(C)CC3)c(-c3cccc(F)c3)n2)cc1	-64.4%
COc1ccc(-n2c(-c3ccc(Br)cc3)c[n+]3c2CCC3)cc1.[Br-]	-21%
COc1ccc2[nH]cc(C(=O)CN(C)C)c2c1	11.4%
COc1cc(SC#N)ccc1N=Cc1c(C)[nH]n(-c2cccc3ccccc23)c1=O	13.4%
COc1ccc(CN2CCN(Cc3ccc(C(F)(F)F)cc3)CC2)cc1.O=C(O)C(=O)O	-24.5%
CC(C)Oc1cccc(C(=O)C2CCCN(C(=O)c3cncs3)C2)c1 (centres unmarked)	4.28%
CCOC(=O)C(C)Sc1nnc(Cn2c(=O)sc3ccccc32)n1-c1ccccc1 (centres unmarked)	4.98%
Cc1ccc(C(=O)c2c3ccc(C(F)(F)F)cc3[n+]([O-])n2CCC[NH3+])cc1.O=C([O-])C(F)(F)F	-64.4%
COc1ccc(C)cc1C1=Nc2ccccc2C1(C)C	13.4%
Cn1c(=O)[nH]c(=O)c2c1nc(SCCN1CCOCC1)n2Cc1ccccc1	-12%
